m-calpain inh: blocks pig calpain II enzyme activity | purified calpain II, fluorogenic peptide substrate, 30 min | inhibition, % at 16 µM | 220,000 tested, 0.37% active;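 active = inhibition above about 50%, limit read from the data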
WT yeast gro inh: growth inhibition of WT yeast, mitochondrial fusion screen. mitochondrial fusion phenotypic screen, WT strain. inhibition, % at 10 µM. 190,000 tested, 2.1% active. AID 1362; in the data active = inhibition above about 58%; tested in S. cerevisiae
Lmaj promast: inhibitors of Leishmania major promastigote growth; inhibition, % at 10 µM; Leishmania major promastigotes, resazurin fluorescence viability; 200,000 tested, 9% active; in the data active = inhibition above about 50%;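 note: promastigotes grown with compound for 44 hours at 28 °C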
ROMK primary: modulators of human ROMK potassium channel; P48048; AID 1918; B-score at 10 µM; 130,000 tested, 2% active; Tet-inducible ROMK, thallium flux fluorescence; actives lie on both sides;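 active = signal ratio slope over the read window, or its plate-corrected B-score, at least 3 SD from the plate mean, either direction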;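 note: B-score of the F/F0 ratio slope over 7 to 12 s after thallium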
Target sequence (P48048 whole entry, looked up): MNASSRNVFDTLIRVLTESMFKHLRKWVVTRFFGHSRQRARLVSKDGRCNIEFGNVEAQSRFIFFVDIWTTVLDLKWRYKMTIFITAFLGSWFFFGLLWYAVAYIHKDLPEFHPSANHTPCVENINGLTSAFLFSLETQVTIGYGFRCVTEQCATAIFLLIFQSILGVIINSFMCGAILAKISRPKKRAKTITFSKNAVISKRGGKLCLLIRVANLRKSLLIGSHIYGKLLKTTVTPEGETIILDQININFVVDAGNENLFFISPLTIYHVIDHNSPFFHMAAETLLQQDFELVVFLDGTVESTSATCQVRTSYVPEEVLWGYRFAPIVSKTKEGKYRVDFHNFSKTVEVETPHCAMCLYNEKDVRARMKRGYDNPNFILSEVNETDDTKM
KCC2 mod: modulates chloride dependent transport by human KCC2. Q9H2X9. KCC2 cells, thallium flux FluoZin-2 fluorescence. B-score of Tl+ flux slope (higher = more flux/activation; lower = inhibition) at 10 µM. 190,000 tested, 2.2% active;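 active = thallium flux slope and its plate-corrected score both differing from the plate sample mean at a set confidence after two filtering rounds, in either direction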;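 note: slope of fluorescence scaled to starting intensity during 10 to 20 s after thallium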
Starred values were filed as active, the others as inactive; i = inactive; / = no result shown. This is a sample that favours compounds with a hit; in the whole collection about 12% have one here.

SMILES	m-calpain inh	WT yeast gro inh	Lmaj promast	ROMK primary	KCC2 mod
O=C1NC(=O)N(CCC2=CCCCC2)C(=O)/C1=C\c1cccs1	-24	-16	55*	0.47	0.058
CC1CC(OP(O)(=S)c2ccc(N(C)C)cc2NC(=O)c2cccs2)CC(C)(C)C1 (stereo not drawn)	3	6	-7	0.68	0.54
Cc1cc(Cl)ccc1C(=O)C1CCCN(Cc2ccon2)C1 (stereo not drawn)	22	8	48	1.2	0.011
c1ccc(C(OCCN2CCNCC2)c2ccccc2)cc1	12	/	100*	/	0.22
CCCNC(=O)c1c(N)n(CC2CCCO2)c2nc3ccccc3nc12 (stereo not drawn)	i	10	30	/	0.66
Clc1ccc(OCC#CCN2CCOCC2)cc1	16	-3	-3	/	-0.001
CN(C)C(Cc1ccccc1)C(=O)c1cccs1 (stereo not drawn)	3	11	10	1	-0.63
CC(=O)c1c(C)n(Cc2ccccc2)c2ccc(O)cc12	7	/	/	/	0.11
COc1ccc(C)cc1NC1=NC(C)(C)CS1	-34	24	20	0.36	0.95
NC(=O)CS(=O)C(c1ccccc1)c1ccccc1 (stereo not drawn)	-19	0	/	/	0.024
CC(C)n1c(=O)c(C=Nc2ccc(F)cc2)c(O)n(Cc2ccco2)c1=O	1	25	-3	-0.64	0.59
CC1(C)N=C(c2ccccc2)[C@@H]2C(c3ccc([N+](=O)[O-])cc3)N21 (stereo partly drawn)	-2	-8	-3	/	-0.38
O=c1[nH]c(=S)n(C2CC2)c(O)c1C=NCC1CCCO1 (stereo not drawn)	-3	/	/	/	0.41
CN1C(=O)N(C)C(=O)C2(Cc3c(nc4ccccn4c3=O)N3CCc4ccccc4C32)C1=O (stereo not drawn)	-93	12	70*	1.9	0.23
COc1ccc(C(=O)N2CCCC2=O)cc1	-11	-3	-6	/	-1.7
O=C(c1cc(F)ccc1F)C1CCCN(CCCc2ccccc2)C1 (stereo not drawn)	5	13	82*	-0.086	/
C[N+]1(CC(COCc2ccccc2)OC(=O)Cc2ccccc2)CCOCC1 (stereo not drawn)	7	6	-7	0.19	-0.8
CCC(CC)NCc1c[nH]c2ccccc12	-39	3	45	-0.79	-0.11
O=C(Cn1c(=O)c(C(F)(F)F)nc2ccccc21)N1CCC2(CC1)OCCO2	-32	2	-2	/	0.34
O=c1c2ccccc2nc(-c2cccs2)n1-c1ccccc1	10	-5	1	/	-0.37
CCOC(=O)C(O)(c1ccc(NC(=O)Oc2ccccc2)cc1)C(F)(F)F (stereo not drawn)	-7	-15	0	/	0.43
Clc1cccc(Cl)c1CN1CCN(c2ccccc2)CC1	-3	-5	1	0.055	0.73
Oc1c(Br)cc(Br)cc1CN1CCN(Cc2ccccc2)CC1	-7	13	73*	/	0.43
CCN(c1ccc(C(O)(C(=O)OC)C(F)(F)F)cc1)S(=O)(=O)c1ccccc1 (stereo not drawn)	-22	8	99*	/	-1.1
O=c1c2ccccc2nc(/C=C/c2ccc3c(c2)OCO3)n1-c1cccc(O)c1	-61	-15	10	-0.22	0.78
SMILES	m-calpain inh	WT yeast gro inh	Lmaj promast	ROMK primary	KCC2 mod
c1cncc(C2CC(c3cccs3)n3ncnc3N2)c1 (stereo not drawn)	1	-5	-8	0.77	0.72
COC(=O)C(O)(c1ccc(NC(=S)NC(=O)c2ccc(Cl)cc2Cl)cc1)C(F)(F)F (stereo not drawn)	31	27	42	/	1.5
FC(F)(F)c1cccc(-n2nnnc2C2(N3CCOCC3)CCCCC2)c1	10	-4	84*	/	-0.35
CCn1ccnc1CN1CCCC(C(=O)c2ccc(SC)cc2)C1 (stereo not drawn)	10	14	9	-0.87	-0.3
CN(C)c1ccc(CN2CC=C(c3ccc(F)cc3)CC2)cc1	26	22	96*	-2.8	0.14
O=C(c1ccc(Cl)cc1)C1CCCN(Cc2cccc3ncccc23)C1 (stereo not drawn)	0	19	81*	-1.8	-0.84
COc1ccc(-c2cc(=NCCC(=O)O)c3cc(C)ccc3o2)cc1	i	-6	62*	0.5	0.45
Cc1ccc(NP(=O)(Oc2ccccc2F)Oc2ccccc2F)cc1C	17	42	7	-0.37	0.037
CCCn1c(C(=O)c2ccc(OC)cc2)nc2ccccc21	14	-5	8	-0.81	-1.6
COc1ccc(CCn2c(O)c(C=NCCCN(C)C)c(=O)[nH]c2=O)cc1OC	32	-6	-5	/	0.087
COc1cccc(C(=O)C2CCCN(Cc3ccc4nsnc4c3)C2)c1 (stereo not drawn)	23	18	87*	0.52	-0.62
O=P(Nc1cccc(F)c1)(Oc1ccccc1F)Oc1ccccc1F	15	/	/	-0.22	-0.24
O=C1NC(=O)C(=Cc2cc([N+](=O)[O-])ccc2N2CCCCC2)C(=O)N1	12	-6	97*	0.61	0.28
O=C(COC(=O)c1ccc(O)cc1)Nc1ccc(Cl)cc1C(=O)c1ccccc1	-18	77*	7	/	-0.059
CCN(C(=O)Oc1ccccc1)c1ccc(C(O)(C(=O)OC)C(F)(F)F)cc1 (stereo not drawn)	-16	4	99*	/	-0.43
O=C(NCCCN1CCOCC1)C(Cl)(Cl)Cl	-6	-5	53*	0.055	-0.21
CN1CCCC(C(=O)c2ccccc2)C1 (stereo not drawn)	-23	12	-5	/	0.42
CCOC(=O)C(O)(c1ccc(N(CC)S(=O)(=O)c2ccccc2)cc1)C(F)(F)F (stereo not drawn)	8	-4	100*	-1.3	0.31
CCn1cc(CN2CCCC(C(=O)c3cccc(OC)c3)C2)c(C)n1 (stereo not drawn)	-9	-4	78*	0.23	0.079
CN1C(=O)/C(=C/c2cccn2-c2ccc3ccccc3c2)C(=O)NC1=S	-81	27	100*	-0.51	-0.011
O=C(O)C1C2c3ccccc3C(c3ccccc32)C1C(=O)Nc1ccccc1 (stereo not drawn)	29	6	73*	1.1	1.2
COc1ccc(N2C(=O)/C(=C/C=C/c3ccccc3[N+](=O)[O-])C(=O)NC2=S)cc1	-16	-11	92*	-0.44	-1.3
CSc1ccc(C(=O)C2CCCN(CCCn3cccn3)C2)cc1 (stereo not drawn)	-26	1	86*	-0.34	/
CN1C(=O)C(=Cc2ccccc2OCCOc2ccc([N+](=O)[O-])cc2)C(=O)N(C)C1=O	-30	6	78*	1.2	-2.6
COc1ccc(N2C(=O)NC(=O)/C(=C\c3ccc([N+](=O)[O-])s3)C2=O)cc1	25	18	97*	-1.5	2.2
CCOC(=O)N(CC)c1ccc(C(O)(C(=O)OCC)C(F)(F)F)cc1 (stereo not drawn)	-8	-6	98*	/	0.34
CC(=O)OC(C)(C)/C=C/C(=O)[C@](C)(O)[C@H]1[C@H](O)C[C@@]2(C)[C@@H]3CC=C4[C@H](C[C@H](O)C(=O)C4(C)C)[C@]3(C)C(=O)C[C@]12C	-21	5	52*	4.7*	1.3
COc1ccc(C=C2C(=O)N(C)C(=O)N(C)C2=O)cc1CSc1ccccn1	-3	0	-2	/	1.6

Assay outcomes (PubChem BioAssay)
